Experimental data as given in PubChem BioAssay (NCI).
This is part of a sample that, as a whole, favours compounds with a hit. Of some 83,000 tested, about 20% had one in any assay.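 48-hour exposure, single concentration, 96-well plates; percent growth endpoint where 0 means no net growth. Active: below 10.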 Active and inactive are the calls of the source.

These molecules were tested on T-47D breast (assay: NCI-60 one-dose screen, 48 h (100 = growth as untreated, 0 = no growth, -100 = all killed)). Details: 10 µM.

For O=S(=O)(c1ccc(Cl)cc1)c1nc(-c2ccccc2)oc1S(=O)(=O)c1ccc(Cl)cc1, which growth is on record?
The growth was 78.8% (inactive).

How did the growth turn out when O=[N+]([O-])c1ccc(-c2nc(-c3ccccc3)c(-c3ccccc3)n2-c2ccc(S(=O)(=O)Nc3ncccn3)cc2)cc1 was run?
Its growth is 10.2% (inactive).

Which growth does the source give for Cc1cc(C(F)(F)F)ccc1C(=O)Nc1sc2c(c1C#N)CCC(=O)C2 here?
Its growth is -34% (active).

Which growth does the source give for Cc1ccn2c(C(=O)c3ccccc3)cc(-c3cc(-c4ccc(N(C)C)cc4)c(C#N)c(N)n3)c2c1 here?
The growth was 63.6% (inactive).

Which growth does the source give for COc1ccc2ncc(C#Cc3cncc(C(=O)Nc4ccc(CN5CCN(C)CC5)c(C(F)(F)F)c4)c3)n2n1 here?
The growth was 61.8% (inactive).

Which growth does the source give for CN1CCN(Cc2ccc(C(=O)Nc3cccc(Nc4ccc5cc(O)ccc5n4)c3)cc2C(F)(F)F)CC1 here?
The growth was -11.7% (active).

With O=C(c1ccc(Cl)cc1)C1[C@H](c2ccccc2Br)[C@@H](c2ccccc2)NC12C(=O)Nc1ccc(Cl)cc12 (some centres not stated) as the molecule, how does the growth read?
Its growth is 22% (inactive).

N#Cc1c(Cl)nc(SCc2ccc(F)cc2)nc1-c1ccc(F)cc1 was tested. Which growth did it give?
The growth was 66.8% (inactive).

How did the growth turn out when CC1=N/C(=C\c2ccc(N(C)C)cc2)C(=O)N1CCc1ccc(S(N)(=O)=O)cc1 was run?
Its growth is 83.2% (inactive).

Which growth does the source give for CC1(C)CC[C@]2(C(=O)O)CC[C@]3(C)C(=CC[C@@H]4[C@@]5(C)C/C(=C/c6ccncc6)[C@H](O)C(C)(C)[C@@H]5CC[C@]43C)[C@@H]2C1 here?
Its growth is 43.6% (inactive).

For Cc1ccc(/C=C/C(=O)c2ccc(NC(=O)CSc3nnc(-c4c[nH]c5ccccc45)n3-c3ccccc3)cc2)c(C)c1, which growth is on record?
The growth was 36.9% (inactive).

With COC1=C[C@]23CCC(=O)N2CCc2cc4c(cc2[C@@H]3[C@@H]1OC(=O)CCCC(C)C)OCO4 as the molecule, how does the growth read?
The growth was 68.3% (inactive).

How did the growth turn out when COC(=O)c1c(C(=O)OC)c2n(c1C)[C@@H]([C@@H](C)[C@H]1CC[C@H]3[C@@H]4CCC5=CC(=O)CC[C@]5(C)[C@H]4CC[C@]13C)SC2 was run?
The growth was 4.62% (active).

For O=C(CNc1nc(-c2ccccc2)cs1)Nc1cccc([N+](=O)[O-])c1, which growth is on record?
The growth was -49.9% (active).

With CN(C(=O)c1ccc(C(C)(C)C)cc1)c1sc2c(c1C#N)CCC(=O)C2 as the molecule, how does the growth read?
The growth was -40.3% (active).

Cc1cc(C)nc(NS(=O)(=O)c2ccc(N/C(N)=N/c3nccc(-c4ccccc4)n3)cc2)n1 was tested. Which growth did it give?
Its growth is 25.1% (inactive).

With O=C(NO)c1ccc(Cn2ccc3c(Nc4ccccc4)ncnc32)cc1 as the molecule, how does the growth read?
The growth was -8.19% (active).

Cc1noc2c(Cc3ccccc3)nn(CC(=O)N/N=C/c3ccc(Br)cc3)c(=O)c12 was tested. Which growth did it give?
Its growth is 8.11% (active).

For N#Cc1c(-c2ccc(F)cc2)nc(SCc2ccc([N+](=O)[O-])cc2)nc1N1CCOCC1, which growth is on record?
Its growth is 55.5% (inactive).

Which growth does the source give for COc1ccc(-c2ccc(/C=N/NC(=O)c3[nH]c4ccc(Br)cc4c3-c3ccccc3)s2)cc1 here?
The growth was 72% (inactive).

CC1(c2ccccc2)NC(=O)N(CC(=O)Nc2ccc(C(=O)/C=C/c3ccc(Cl)cc3)cc2)C1=O (configuration not stated) was tested. Which growth did it give?
Its growth is 10.4% (inactive).

With O=c1[nH]c2ccccc2cc1CSc1ccc(Nc2nccc(-c3ccc4ccccc4c3)n2)cc1 as the molecule, how does the growth read?
Its growth is 86.8% (inactive).

COC(=O)CC1CC1C1Cc2c(nc(N(C)S(C)(=O)=O)nc2C(C)C)-c2ccc(F)cc21 (configuration not stated) was tested. Which growth did it give?
Its growth is 63.8% (inactive).

How did the growth turn out when COc1ccc(CN2[C@H](C(=O)NCCCCCCC(=O)NO)Cc3c([nH]c4ccccc34)[C@H]2C2CC2)cc1 was run?
Its growth is -10.3% (active).

With O=C(CSc1nnc(-c2c[nH]c3ccccc23)n1-c1ccccc1)Nc1ccc(C(=O)/C=C/c2cccc([N+](=O)[O-])c2)cc1 as the molecule, how does the growth read?
The growth was 57.5% (inactive).

Which growth does the source give for Cc1ccc(NCC(=O)Nn2c(COc3ccccc3)nc3ccccc3c2=O)cc1 here?
The growth was 82.6% (inactive).

Which growth does the source give for C/C(=C\CC/C=C(\C)CC/C=C(\C)CC[C@@H](O)C(C)(C)O)CC/C=C(\C)CC[C@@H](O)C(C)(C)O here?
The growth was 6.38% (active).

How did the growth turn out when CCOC(=O)N/C(=C1/OCCN1C)[P+](c1ccccc1)(c1ccccc1)c1ccccc1 was run?
The growth was 65.9% (inactive).

How did the growth turn out when COc1cccc(-c2ccc(/C=N/NC(=O)c3[nH]c4ccc(Br)cc4c3-c3ccccc3)o2)c1 was run?
Its growth is 54.7% (inactive).

For Cn1cc(/C=N/Nc2cccc(Cl)n2)c2ccccc21, which growth is on record?
Its growth is 47.2% (inactive).

O=C(CNc1nc(-c2ccccc2)cs1)Nc1ccc(Cl)cc1[N+](=O)[O-] was tested. Which growth did it give?
The growth was -32.6% (active).

Which growth does the source give for CCCCCCCCCCCCCCCCCCCC(=O)NCCc1c[nH]c2ccc(OC(=O)CCCC(=O)OCCOOCCOOCCOOCCOOCCOOCCOOCCOOCCOOCCOOCCOOCCOOCCOC)cc12 here?
Its growth is 22.4% (inactive).

How did the growth turn out when COC[C@@H](CC(C)C)N=C1N/C(=C\c2ccc3ncsc3c2)C(=O)N1C was run?
The growth was -7.71% (active).

For COc1ccccc1[C@H]1C(C(=O)c2ccc(O)cc2)C2(N[C@@H]1c1ccccc1)C(=O)Nc1ccc(Br)cc12 (some centres not stated), which growth is on record?
The growth was 45.8% (inactive).

Which growth does the source give for COc1ccc(C(=O)Nc2ccc(-c3ccc4c(c3)NC(=O)/C4=C\c3ccc[nH]3)cc2)cc1 here?
The growth was 14.5% (inactive).

O=C(Nc1ccncc1)c1ccc(-n2c(=O)[nH]c3ccccc3c2=O)cc1 was tested. Which growth did it give?
The growth was 81.7% (inactive).

O=C(NO)c1ccc(-c2nc3ccc4[nH]ncc4c3c3c2CCCC3)cc1 was tested. Which growth did it give?
Its growth is -8.47% (active).
